Source: PubChem
Compounds with a hit are over-represented: about 5.2% of the library has one in this group of screens.
Coupling enz: counter-screen for Giardia aldolase inhibitors: coupling enzyme system | coupling enzyme system counterscreen, AmpLite Red fluorescence | activity change, negative = inhibition, % at 58.2 µM, hits read low | 0.67% of 290,000 active; in the data active = activity change below about -30%
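Fluorescence at 525 nm excitation and 598 nm emission measured inhibition of the coupled detection system without aldolase. Compounds (at 57.5 uM final) were preincubated 10 min at room temperature with coupling enzyme reagent before a 20 min substrate/AmpLite Red step.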
Tau fluor cs: counter-screen for tau fibril formation inhibitors; 0.93% of 280,000 active; tau K18 P301L Alexa594 fluorescence, heparin fibrillization; Potency, µM (top dose mostly 57.7 µM), for inactives: at the highest dose activity change, negative = decrease; AID 1463; also: potency is read from the fitted curve at half-maximal effect; nearly all actives have a fitted effect of over 55% in size
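Human tau K18 P301L (15 uM unlabeled, 0.24 uM Alexa 594-labeled) in 100 mM sodium acetate pH 7 with 20 uM heparin, 6 hr at 37 C. ThT 30 uM added, 1 hr ambient; Alexa 594 FP and total fluorescence read at 555/632 nm.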
Tau fibril FP: blocks human tau fibril formation measured by polarization | Potency, µM (series often up to 57.7 µM), inactives show at the highest dose activity, negative = inhibition, usual class: inhibitors | K18 P301L tau heparin fibrillization, Alexa594 FP, 6 h | 0.39% of 280,000 active | P10636; also: potency is read from the fitted curve at half-maximal effect; nearly all actives have a fitted effect of over 55% in size
Target sequence (P10636 561-689 P618L limits assumed): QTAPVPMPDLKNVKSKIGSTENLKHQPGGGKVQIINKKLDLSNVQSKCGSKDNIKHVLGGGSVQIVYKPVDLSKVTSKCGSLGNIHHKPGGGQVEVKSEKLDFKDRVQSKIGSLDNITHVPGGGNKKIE
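Quantitative HTS format: compounds meet 15 uM recombinant K18 P301L tau and Alexa 594-tau tracer in 100 mM sodium acetate pH 7; 20 uM heparin triggers fibrillization at 37 C over 6 hr; FP gives the signal.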
Tau ThT inhib: inhibitors of human tau fibril formation, thioflavin T binding | P10636 | recombinant tau K18 P301L (four-repeat tau fragment), heparin-induced fibrillization, ThT fluorescence | AID 1460 | Potency, µM (highest dose often 57.4 µM), for inactives: at the highest dose activity, negative = inhibition, hits mostly inhibitors | 2.1% of 270,000 active; also: potency is read from the fitted curve at half-maximal effect; nearly all actives have a fitted effect of over 55% in size
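Heparin-induced (20 uM) aggregation of recombinant human K18 P301L tau, 15 uM unlabeled with 0.24 uM labeled, pH 7 acetate buffer, 6 hr at 37 C with compound. Fibrils quantified by 30 uM ThT fluorescence after 1 hr ambient incubation.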
Sfp inh: Sfp phosphopantetheinyl transferase inhibition. Q9F4F7. Biochemical Sfp PPTase activity, qHTS. Potency, µM, inactives show largest response in the series, negative = inhibition, actives largely listed as inhibitors. 3.5% of 310,000 active. AID 1490;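 also: the enzyme is Sfp with the accession as filed and its product quenches rhodamine fluorescence; potency is read from the fitted curve at half-maximal effect; 0% = enzyme reaction without inhibitor and -100% = no enzyme wells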
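Buffer: 50 mM Hepes-Na pH 7.6, 10 mM MgCl2, 0.01% Nonidet P-40, 0.01% BSA. Enzyme 15 nM, pre-exposed to compound 15 min; substrates then added and fluorescence change tracked over 30 min.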
Active calls of the source: *; u = inconclusive; x = not tested or not shown; ! = not confirmed by another sample; [ ] = dose if it differs, or a comment. Unless noted, calls follow the shape of the dose curve; as a rule, active = well fitted curve in the direction sought with a large enough effect; inconclusive = small, poorly fitted or top-dose-only effect, or another doubt; inactive = no such curve, though single readings can be large; an effect the other way counts as inactive or inconclusive. Unless noted, % is scaled to controls: 0 for no effect and ±100 for the full control effect.

SMILES | Coupling enz | Tau fluor cs | Tau fibril FP | Tau ThT inhib | Sfp inh
Cc1ccc(NS(=O)(=O)c2cc(N)ccc2Cl)c(C)c1 | -32.7* | -12.6% | 10.0% | -4.5% | -19.7%
COC(=O)c1sc(NC(=O)c2ccco2)c(C#N)c1C | 6.7 | 8.3% | -10.4% | x | 39.8µM*
COc1cc(/C=C(\C#N)C(=O)N2CCOCC2)cc(Br)c1O | -7.4 | -20.0% | -10.4% | u | -7.7%
CCCc1cc(=O)oc2c(CN3CCOCC3)c(O)ccc12 | -0.9 | 0.3% | -1.2% | -1.7% | 3.7%
CCn1c(SCC(=O)N/N=C/C=C/c2ccco2)nc2ccccc21 | -6.9 | -11.8% | u | u | 44.7µM*
CC(N=Cc1cccc(O)c1O)c1ccccc1 (stereo unspecified) | -39.0* | u | u | 5.01µM* | u
S=c1[nH]nc(Nc2ccc(Cl)cc2)s1 | -0.8 | -11.7% | 1.2% | -13.5% | u
COc1cc(OC)cc(C(=O)Oc2ccc(/C=N/Nc3nc4ccccc4s3)cc2OC)c1 | -3.4 | 10µM*[quencher] | 1.0% | u | -19.0%
Cc1cc2c(c(C)c1Cl)C(c1ccc3c(c1)OCO3)CC(O)(c1ccccc1)O2 (stereo unspecified) | -6.0 | x | x | x | 23.7%
COc1ccc(OC)c(C2=Nn3c(nnc3-c3ccccc3C)SC2)c1 | -3.7 | x | x | x | u
Cc1cccc(C(=O)Nc2cccc(C(=O)N3CCOCC3)c2)c1 | -2.7 | -1.0% | 0.0% | -0.1% | 17.7%
CCOC(=O)c1cc(-c2ccccc2)n(CC(=O)Nc2ccc(OC)cc2OC)c1C | x | -5.6% | -2.0% | 5.2% | x
Cc1cc(Nc2cccc(C(F)(F)F)c2)nc2ccc(NC(=O)c3cccc(Cl)c3)cc12 | x | 7.08µM*[quencher] | u | u | x
Cc1ccc(S(=O)(=O)/N=C(\Sc2ccccc2)c2ccccc2)cc1 | 2.4 | -5.8% | u | u | -20.5%
Cc1cccc(NC(=O)c2oc3ccc(S(=O)(=O)N4CCC5(CC4)OCCO5)cc3c2C)c1C | x | -15.0% | 3.0% | -9.6% | x
COc1ccc(C(=O)Oc2ccc3oc(=O)sc3c2)cc1 | -0.4 | -23.9% | -11.8% | -20.7% | 50.1µM*
CC/C=C\C/C=C\C/C=C\C/C=C\C=C\C(O)CCCC(=O)O (stereo unspecified) | -2.5 | -3.8% | -9.5% | 3.5% | 7.5%
CSc1ccccc1NC(=O)CN(C)Cc1cccc(Cl)c1 | 0.3 | -9.1% | 6.2% | -20.1% | 31.6µM*
CCOc1ccc(N(C(C)C(=O)N2CCOCC2)S(C)(=O)=O)cc1 (stereo unspecified) | -0.8 | x | x | x | 3.7%
Cc1ccc(N2CCN(C(=O)c3cn(C)c4ccc(S(=O)(=O)N(C)C5CCCCC5)cc4c3=O)CC2C)cc1 (stereo unspecified) | x | -6.5% | -3.2% | -4.3% | x
CCNc1ncc2nc(C)c(=O)n(Cc3cccc(OC)c3)c2n1 | 1.7 | x | x | x | 10.5%
CN(Cc1ccco1)c1cc(-c2ccoc2)ncn1 | -11.5 | x | x | x | 31.6µM*
Cc1cccc(-c2nc(CS(=O)CC(=O)N3CCc4ccccc4C3)c(C)o2)c1 (stereo unspecified) | -11.8 | -9.8% | -12.9% | u | 39.8µM*
COC(=O)CCCC1=CC2=CC(=O)C(C)(OC(=O)c3cccs3)C(=O)C2=CN1C(CO)CO (stereo unspecified) | -11.1 | 0.2%[11.6 µM] | -4.6%[11.6 µM] | -2.2%[11.5 µM] | 15.6%
COc1ccc(C2=NN(C(=O)c3cccs3)C(O)(C(F)(F)F)C2)cc1 (stereo unspecified) | -0.3 | u | -1.6% | u | 44.7µM*
SMILES | Coupling enz | Tau fluor cs | Tau fibril FP | Tau ThT inhib | Sfp inh
COc1cc(CNn2c(C)n[nH]c2=S)cc(Cl)c1OCC(=O)NC(C)(C)C | 1.4 | x | x | x | -7.4%
CCOc1ccc(NC(=O)COc2ccc(S(=O)(=O)NC3CCCCC3)cc2)cc1 | x | -25.3% | -3.7% | u | x
Cc1ccc(Cn2c(=O)c3ccccc3n3c(-c4ccccc4)nnc23)cc1 | x | -11.0% | u | -3.8% | x
O=C1C2=C(c3ccccc31)[N+](=O)C1CCCCC1N2[O-] (stereo unspecified) | -38.1* | -25.7% | u | 15.8µM* | -13.9%
CN(C)C(=O)c1ccc(-c2nc(NCc3ccccc3)c3ccccc3n2)cc1 | -5.0 | -22.8% | -10.3% | 5.0% | -6.2%
O=C(/C=C/c1ccco1)Nc1cccc(S(=O)(=O)N2CCOCC2)c1 | 0.2 | -13.9% | -13.5% | -14.1% | -14.2%
CC(=O)c1cccc(NS(=O)(=O)c2ccc3[nH]c4c(c3c2)CCCCCC4)c1 | x | 14.1µM*[quencher] | 4.6% | -7.4% | x
Cc1[nH]n(-c2ccccc2)c(=S)c1C=Nc1cccc([N+](=O)[O-])c1 | -4.7 | -22.6% | u | 22.4µM* | -92.0%
Cc1ccn2c(Nc3ccc(C(C)C)cc3)c(-c3cccs3)nc2c1 | x | -23.8% | 2.3% | -5.2% | x
NC(=O)CSc1ncc(-c2ccc([N+](=O)[O-])cc2)[nH]1 | -0.2 | -15.5% | -4.5% | u | 8.0%
O=C(NCc1n[nH]c(=S)n1-c1ccc(Cl)c(Cl)c1)c1cccs1 | 0.3 | -2.8% | -0.6% | 0.4% | 89.1µM*
CC(C)C(=O)Nc1nnc(S(=O)(=O)N(C)Cc2ccc(F)cc2)s1 | x | 0.4% | -1.5% | 6.5% | x
Fc1cccc(-c2n[nH]c(=S)n2-c2ccccc2)c1 | 3.7 | x | x | x | 13.6%
CC(C)c1cc(C(=O)Nc2sc3c(c2C#N)CCC3)no1 | -0.9 | -17.9% | -2.0% | -18.0% | u
CC(NC(=O)C1CCCN1C(=O)CN)C(=O)O (stereo unspecified) | -0.7 | x | x | x | u
CCc1cc(C(=O)N=Nc2c(O)[nH]c3ccc([N+](=O)[O-])cc23)c2ccccc2n1 | 2.8 | u | 20.4% | 15.8µM* | 2.6%
Cc1cccc(OCCCOc2cccc3cccnc23)c1C | x | -8.6% | 2.1% | u | 79.4µM*
Cc1ccc2nc(NC(=O)COC(=O)c3ccc(Br)o3)sc2c1 | 0.3 | u | u | u | 25.1µM*
Cc1ccc(CNC(=O)C2CC(c3cc(C(F)(F)F)cc(C(F)(F)F)c3)=NO2)o1 (stereo unspecified) | 0.9 | -0.7% | 6.2% | -4.0% | 56.2µM*
Cc1ccc2oc(C(=O)N(Cc3ccccc3F)C3CCS(=O)(=O)C3)c(C)c2c1 (stereo unspecified) | x | -19.1% | 6.0% | -14.7% | x
CCOc1ccc(CNC(=O)c2ccc3nc(Cc4ccc(OC)cc4)oc3c2)cc1OC | x | -9.6% | 13.5% | -3.5% | x
Cc1cccc(N2CCN(C(=O)C3CCCN(S(=O)(=O)c4ccc(Br)s4)C3)CC2)c1C (stereo unspecified) | x | -13.4% | -2.7% | -14.5% | x
CC(C)c1ccc(/C=N/N2CCCCC2)cc1 | -5.4 | -3.2% | -0.5% | -16.5% | 63.1µM*
O=C(NNS(=O)(=O)c1ccccc1)c1cccc(F)c1 | 4.8 | x | x | x | 35.5µM*
COc1ccc(-c2cc3nc(C)c(CCC(=O)Nc4ccc(F)cc4F)c(C)n3n2)c(OC)c1 | x | -14.6% | 4.0% | -4.3% | x
